Potency and outcome data for nine compounds are collected here from PubChem BioAssay (Tox21).

Assay [1] in a line: qHTS assay to identify small molecule agonists of the peroxisome proliferator-activated receptor delta (PPARd) signaling pathway - cell viability counter screen (AID 743211; active = well fitted curve in the direction sought with a large enough effect in the repeat runs; an effect the other way counts as inactive or inconclusive; note: nearly all actives have a fitted effect of over 55% in size; note: potency is the fitted concentration of half-maximal effect). The method, boiled down:
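Viability of GeneBLAzer PPARd UAS-bla HEK293H cells was assessed after 17 h compound incubation at 37C, using CellTiter-Glo reagent added after the reporter read and luminescence recorded 30 min later.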
(In qHTS, concentration-response curves come from the screen itself.)

The nature of assay [2]: qHTS assay to identify small molecule antagonists of the peroxisome proliferator-activated receptor delta (PPARd) signaling pathway - cell viability counter screen (AID 743213; active = well fitted curve in the direction sought with a large enough effect in the repeat runs; an effect the other way counts as inactive or inconclusive; note: nearly all actives have a fitted effect of over 50% in size; note: potency is the fitted concentration of half-maximal effect). The method, boiled down: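 Agonist-stimulated (L165041, 300 nM final) HEK293H PPARd UAS-bla cells are exposed to compounds for 17 h at 37 C, and ATP-based luminescence (CellTiter-Glo) from the same wells reports cytotoxicity.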

Assay [3] in a line: qHTS assay to identify small molecule agonists of the farnesoid-X-receptor (FXR) signaling pathway - cell viability counter screen (AID 743218; active = well fitted curve in the direction sought with a large enough effect in the repeat runs; an effect the other way counts as inactive or inconclusive; note: nearly all actives have a fitted effect of over 45% in size; note: potency is the fitted concentration of half-maximal effect). The procedure, abridged:
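Parallel cytotoxicity test: compound-treated (16 h, 37 C) HEK 293T FXR-bla reporter cells were lysed with CellTiter-Glo and luminescence recorded.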

Assay [4] can be described thus: qHTS assay to identify small molecule antagonists of the farnesoid-X-receptor (FXR) signaling pathway - cell viability counter screen (AID 743221; active = well fitted cell-killing curve with a large enough effect in the repeat runs, not every such curve was filed as active; note: nearly all actives have a fitted effect of over 50% in size; note: potency is the fitted concentration of half-maximal effect). The procedure, abridged: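 Quantitative HTS of the Tox21 10K library run in parallel with the beta-lactamase reporter read. HEK 293T cells carrying a UAS-driven bla reporter got compound and 50 uM CDCA (final) for 16 h; ATP-based luminescence followed.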

Assay [5] has as its target Vitamin D3 receptor (Homo sapiens) (UniProt P11473). In words: qHTS assay to identify small molecule agonists of the vitamin D receptor (VDR) signaling pathway (AID 743222). The procedure, abridged:
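In VDR-bla cells, compound-induced beta-lactamase expression is quantified by FRET substrate fluorescence. Treatment lasts 16 h at 37C; substrate develops 2 h at room temperature.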

Assay [6] has the same target. In words: qHTS assay to identify small molecule antagonists of the vitamin D receptor (VDR) signaling pathway (AID 743223; active = well fitted inhibition curve with a large enough effect in the signal ratio in the repeat runs, not every such curve was filed as active; the % refers to the signal ratio; note: potency is the fitted concentration of half-maximal effect). The procedure, abridged:
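Fluorescence from LiveBLAzer B/G FRET substrate, read after 2 h at room temperature, reflects beta-lactamase reporter activity in VDR-bla cells treated 16 h at 37C with compounds and agonist 1alpha,25-dihydroxyvitamin D3 (3 nM final).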

A short description of assay [7]: qHTS assay to identify small molecule agonists of the vitamin D receptor (VDR) signaling pathway - cell viability counter screen (AID 743224; active = well fitted curve in the direction sought with a large enough effect in the repeat runs; an effect the other way counts as inactive or inconclusive; note: nearly all actives have a fitted effect of over 50% in size; note: potency is the fitted concentration of half-maximal effect). The procedure, abridged:
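Plated VDR-bla cells (4 h, 37C) received compound, incubated 16 h, then LiveBLAzer substrate 2 h RT; CellTiter-Glo added afterwards, luminescence read at 30 min.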

Assay [8] in a line: qHTS assay to identify small molecule antagonists of the vitamin D receptor (VDR) signaling pathway - cell viability counter screen (AID 743225; active = well fitted curve in the direction sought with a large enough effect in the repeat runs; an effect the other way counts as inactive or inconclusive; note: nearly all actives have a fitted effect of over 50% in size; note: potency is the fitted concentration of half-maximal effect). The method, boiled down:
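Cells (VDR-UAS-bla HEK 293T) are plated, rested 4 h at 37C, dosed with compound and 3 nM final 1-alpha,25-dihydroxy vitamin D3, and incubated 16 h. Viability is taken from CellTiter-Glo luminescence in the reporter wells.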

The nature of assay [9]: qHTS assay to identify small molecule agonists of the NFkB signaling pathway - cell viability counter screen (AID 1159515). Note: nearly all actives have a fitted effect of over 55% in size. Note: potency is the fitted concentration of half-maximal effect. The method, boiled down:
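Using the same wells as the NFkB reporter read, ME-180 NFkB-bla cells given compounds for 5 hr were assessed for viability via CellTiter-Glo, with luminescence taken after a 30 min room-temperature incubation.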

Assay [10] is described as follows: qHTS assay to identify small molecule agonists of the endoplasmic reticulum stress response signaling pathway - cell viability counter screen (AID 1159517). Note: nearly all actives have a fitted effect of over 50% in size. Note: potency is the fitted concentration of half-maximal effect. The procedure, abridged: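 Luminescence readout: CellTiter-Glo, 30 min RT, same wells as the ESRE-bla reporter read. HeLa ESRE-bla, 1,500 cells/well, o/n 37 C; cpd 5 hr 37 C/5% CO2.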
A short description of assay [11]: qHTS assay to identify small molecule antagonists of the retinoid-related orphan receptor gamma (ROR-gamma) signaling pathway - cell viability counter screen (AID 1159520; active = well fitted curve in the direction sought with a large enough effect in the repeat runs; an effect the other way counts as inactive or inconclusive; note: nearly all actives have a fitted effect of over 50% in size; note: potency is the fitted concentration of half-maximal effect). The procedure, abridged: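 Tet-on ROR gamma CHO cells (1,000/well) were plated 4 hr, given compounds in DMSO for 2 hr at 37 C, then induced with 1 uM final doxycycline for 16 hr. Viability was read as ATP by CellTiter-Glo luminescence after 30 min.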

Assay [12] in a line: qHTS assay to identify small molecule agonists of the AP-1 signaling pathway - cell viability counter screen (AID 1159525). Note: nearly all actives have a fitted effect of over 55% in size. Note: potency is the fitted concentration of half-maximal effect. The procedure, abridged:
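ME-180 AP-1-bla, 2500 cells/well, Opti-MEM + 0.5% dialyzed FBS; overnight 37 °C; cpd 15-pt titration, 5 h 37 °C; CellTiter-Glo 30 min RT; luminescence read; normalised to TOAB and DMSO controls.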

For assay [13], the target named is Nuclear receptor ROR-gamma (Homo sapiens) (UniProt P51449). In words: qHTS assay to identify small molecule antagonists of the retinoid-related orphan receptor gamma (ROR-gamma) signaling pathway (AID 1159521; active = well fitted curve in the direction sought with a large enough effect in the repeat runs; an effect the other way counts as inactive or inconclusive; note: nearly all actives have a fitted effect of over 50% in size; note: potency is the fitted concentration of half-maximal effect). The procedure, abridged:
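RORγ antagonism is scored from reduced reporter luminescence in Tet-on CHO cells. Induction used 1 uM final doxycycline hyclate for 16 h at 37 C, following a 2 h compound exposure.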

For assay [14], the target named is Peroxisome proliferator-activated receptor delta (Homo sapiens) (UniProt Q03181). In words: qHTS assay to identify small molecule agonists of the peroxisome proliferator-activated receptor delta (PPARd) signaling pathway (AID 743212). Note: potency is the fitted concentration of half-maximal effect. The method, boiled down: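 GeneBLAzer PPARd UAS-bla HEK293H cells (beta-lactamase reporter under UAS control), plated and rested 5 h at 37 C, then exposed to compounds in DMSO at 37 C; LiveBLAzer B/G FRET substrate added, 2 h room temperature, fluorescence read.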
Sequence of Peroxisome proliferator-activated receptor delta (Homo sapiens) (Q03181 whole entry, looked up): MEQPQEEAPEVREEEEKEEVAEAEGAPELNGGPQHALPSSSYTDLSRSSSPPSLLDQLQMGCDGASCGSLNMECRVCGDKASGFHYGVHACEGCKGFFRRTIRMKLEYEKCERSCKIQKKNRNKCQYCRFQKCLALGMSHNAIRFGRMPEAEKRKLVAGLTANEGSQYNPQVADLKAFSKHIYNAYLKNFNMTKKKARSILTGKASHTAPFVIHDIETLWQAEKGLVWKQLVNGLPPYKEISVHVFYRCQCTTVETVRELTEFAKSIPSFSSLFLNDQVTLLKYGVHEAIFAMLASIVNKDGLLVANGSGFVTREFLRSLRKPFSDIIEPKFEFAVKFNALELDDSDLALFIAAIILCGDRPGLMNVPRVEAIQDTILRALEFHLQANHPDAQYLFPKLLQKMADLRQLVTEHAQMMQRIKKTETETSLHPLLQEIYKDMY

Assay [15] concerns the target Bile acid receptor (Homo sapiens) (UniProt Q96RI1). In words: qHTS assay to identify small molecule agonists of the farnesoid-X-receptor (FXR) signaling pathway (AID 743220; active = well fitted activation curve with a large enough effect in the signal ratio in the repeat runs, not every such curve was filed as active; the % refers to the signal ratio). The method, boiled down:
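Beta-lactamase reporter under UAS control in GeneBLAzer FXR HEK 293T cells (5000/well) measured with LiveBLAzer FRET substrate after 2 h at room temperature. Compound exposure lasted 16 h at 37C.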

Assay [16] in a line: qHTS assay to identify small molecule agonists of the AP-1 signaling pathway (AID 1159526).
The target of assay [17] is Peroxisome proliferator-activated receptor delta (Homo sapiens) (UniProt Q03181). In words: qHTS assay to identify small molecule antagonists of the peroxisome proliferator-activated receptor delta (PPARd) signaling pathway (AID 743215; active = well fitted inhibition curve with a large enough effect in the signal ratio in the repeat runs, not every such curve was filed as active; the % refers to the signal ratio; note: series mostly up to about 62 µM). The method, boiled down:
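HEK293H UAS-bla, PPARd; agonist L165041 300 nM final with cpd in DMSO; 37 C 17 h; FRET substrate, RT 2 h; fluorescence intensity.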

In assay [18] the target is Bile acid receptor (Homo sapiens) (UniProt Q96RI1). In words: qHTS assay to identify small molecule antagonists of the farnesoid-X-receptor (FXR) signaling pathway (AID 743217; active = well fitted inhibition curve with a large enough effect in the signal ratio in the repeat runs, not every such curve was filed as active; the % refers to the signal ratio; note: potency is the fitted concentration of half-maximal effect). The method, boiled down: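 GeneBLAzer FXR-UAS-bla HEK 293T, CDCA-stimulated (50 uM final). Compound treatment 16 h, 37 °C. Detection: beta-lactamase cleavage of B/G FRET substrate, fluorescence.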
Sequence of Bile acid receptor (Homo sapiens) (Q96RI1 whole entry, looked up): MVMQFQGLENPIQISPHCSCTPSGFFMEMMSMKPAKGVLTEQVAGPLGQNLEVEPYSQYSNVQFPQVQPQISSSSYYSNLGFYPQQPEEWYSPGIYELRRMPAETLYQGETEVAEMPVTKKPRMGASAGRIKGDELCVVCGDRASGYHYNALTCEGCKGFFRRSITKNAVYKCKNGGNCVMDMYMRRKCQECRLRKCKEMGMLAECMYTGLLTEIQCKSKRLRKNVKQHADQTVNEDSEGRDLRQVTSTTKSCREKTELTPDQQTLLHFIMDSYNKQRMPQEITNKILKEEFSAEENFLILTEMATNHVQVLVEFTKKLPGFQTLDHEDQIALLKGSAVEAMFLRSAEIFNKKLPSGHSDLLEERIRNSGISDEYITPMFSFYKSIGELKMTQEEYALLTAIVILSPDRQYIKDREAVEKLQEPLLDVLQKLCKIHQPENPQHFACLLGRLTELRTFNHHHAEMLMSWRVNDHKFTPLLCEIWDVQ

For assay [19], the target named is Retinoic acid receptor RXR-alpha (Homo sapiens) (UniProt P19793). In words: qHTS assay to identify small molecule agonists of the RXR signaling pathway (AID 1159527). Note: nearly all actives have a fitted effect of over 35% in size. The procedure, abridged:
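qHTS of the Tox21 10K library in GeneBLAzer RXR-alpha HEK 293T cells carrying a beta-lactamase reporter […]; 16 hr treatment, 9-cis retinoic acid as agonist control, FRET read-out.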

Records with an inconclusive call do not appear. The source made the active and inactive calls. Unless noted, calls come from the whole dose curve.

Sequence of Vitamin D3 receptor (Homo sapiens) (P11473 whole entry, looked up): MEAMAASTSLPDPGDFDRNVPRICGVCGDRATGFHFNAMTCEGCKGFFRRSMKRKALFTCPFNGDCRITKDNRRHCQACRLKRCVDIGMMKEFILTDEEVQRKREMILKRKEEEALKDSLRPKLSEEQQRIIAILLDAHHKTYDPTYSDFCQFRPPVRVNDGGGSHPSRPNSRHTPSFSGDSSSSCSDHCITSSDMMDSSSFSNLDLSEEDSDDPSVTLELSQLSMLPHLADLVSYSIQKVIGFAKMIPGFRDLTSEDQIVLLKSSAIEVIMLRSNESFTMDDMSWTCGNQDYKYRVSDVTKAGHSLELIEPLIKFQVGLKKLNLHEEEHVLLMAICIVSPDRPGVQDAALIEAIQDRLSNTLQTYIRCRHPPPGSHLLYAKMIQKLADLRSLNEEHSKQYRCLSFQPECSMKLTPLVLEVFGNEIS
Sequence of Retinoic acid receptor RXR-alpha (Homo sapiens) (P19793 whole entry, looked up): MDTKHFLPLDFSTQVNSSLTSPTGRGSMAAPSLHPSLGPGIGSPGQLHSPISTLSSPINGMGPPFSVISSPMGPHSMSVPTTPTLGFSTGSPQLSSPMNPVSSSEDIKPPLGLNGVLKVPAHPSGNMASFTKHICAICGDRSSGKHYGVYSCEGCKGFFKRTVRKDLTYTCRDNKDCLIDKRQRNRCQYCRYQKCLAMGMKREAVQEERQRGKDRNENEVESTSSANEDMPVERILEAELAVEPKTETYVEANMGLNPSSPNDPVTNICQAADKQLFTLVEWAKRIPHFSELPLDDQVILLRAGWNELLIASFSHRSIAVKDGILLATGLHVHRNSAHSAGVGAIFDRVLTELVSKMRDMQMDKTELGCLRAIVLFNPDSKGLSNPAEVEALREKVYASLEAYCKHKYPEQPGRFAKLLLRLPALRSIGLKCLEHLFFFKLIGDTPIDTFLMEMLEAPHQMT

For `C[C@@H]1CC[C@@]2(OC1)O[C@H]1[C@@H](O)[C@H]3[C@@H]4CC[C@H]5C[C@@H](O[C@@H]6O[C@H](CO)[C@H](O[C@@H]7O[C@H](CO)[C@@H](O)[C@H](O[C@@H]8OC[C@@H](O)[C@H](O)[C@H]8O)[C@H]7O[C@@H]7O[C@H](CO)[C@@H](O)[C@H](O[C@@H]8O[C@H](CO)[C@@H](O)[C@H](O)[C@H]8O)[C@H]7O)[C@H](O)[C@H]6O)[C@H](O)C[C@]5(C)[C@H]4CC[C@]3(C)[C@H]1[C@@H]2C`, the Potency in [1] is 5.83 µM (active); in assay [2] it was 4.63 µM (active); in assay [3], 26.1 µM (active); in [4], 23.2 µM (active); in assay [6], 32.8 µM (active); in assay [7], 8.24 µM (active). The Potency in assay [8] was 5.2 µM (active); in [9] it was 9.25 µM (active); in assay [10], 7.34 µM (active); in assay [11] it was 10.3 µM (active); in [12], 11.6 µM (active). In addition, the Potency entry in [5] is “inactive”.
Regarding `Oc1ccc2ccc3cccc4ccc1c2c34`, the Potency entry in [4], in assay [9], in assay [10], in [13] and in assay [12] was “inactive” each time.
For `COP(=S)(OC)Oc1cc(Cl)c(Br)cc1Cl`, the Potency result in assay [1], in assay [14], in assay [2], in assay [3], in [5] and in assay [6] was “inactive” throughout. Also, the Potency result in assay [7], in assay [8], in assay [9], in assay [10], in [12] and in [16] was “inactive” each time. Besides, the outcome in assay [15] was inactive. Besides, the Potency in [13] was 68.6 µM (active).
In the case of `Oc1c(Cl)c(Cl)cc(Cl)c1Cl`, the Potency result in assay [17], in assay [9], in [10], in assay [12] and in assay [16] was “inactive” throughout. In addition, in assay [13], the Potency is 23.7 µM (active).
For the compound `[Hg+2].[I-].[I-]`, the Potency in assay [2] is 3.47 µM (active); in assay [3], 3.09 µM (active); in assay [4], 3.89 µM (active); in assay [7], 1.55 µM (active); in assay [8] it was 5.49 µM (active); in assay [9], 7.76 µM (active). Besides, the Potency in [10] is 49 µM (active); in assay [11], 2.17 µM (active).
`Nc1ccccc1C(=O)OC/C=C/c1ccccc1`: the Potency in assay [1] was 39 µM (active); in [7] it was 49.1 µM (active); in assay [8] it was 49.1 µM (active). In addition, the Potency result in assay [14], in assay [2], in assay [17], in assay [4], in [9] and in assay [10] was “inactive” in each case. In addition, in [13], the Potency entry is “inactive”.
Turning to `Nc1ccc(Cc2ccc(N)c(Cl)c2)cc1Cl`, the Potency result in assay [4], in assay [9], in assay [10], in assay [11] and in [13] was “inactive” throughout.
Turning to `C[C@]12CC[C@@H]3c4ccc(OC(=O)N(CCCl)CCCl)cc4CC[C@H]3[C@@H]1CC[C@@H]2O`, the Potency entry in assay [1], in assay [14], in [7], in assay [8], in [9] and in assay [10] was “inactive” in each case. The Potency entry in [11] and in [12] was “inactive” each time. Besides, the Potency in assay [18] was 21.1 µM (active). In addition, the result in assay [15] was inactive.
Consider `CCCCCCCCCCCCCCC(Br)C(=O)O` (stereo unspecified), for which the Potency in assay [14] was 13.8 µM (active); in assay [3] it was 21.9 µM (active); in assay [9] it was 54.9 µM (active); in assay [10], 38.9 µM (active). The Potency result in assay [17], in [18], in [6], in assay [11], in [12] and in assay [16] was “inactive” in each case. Besides, the call in assay [19] was inactive.
